RN4220 kill = growth inhibition of S. aureus RN4220, primary screen, OD600; 16 h; inhibition, % (no concentration beside the values); hit rate 0.33% among 330,000; AID 1259311, 2017; in the data active = inhibition above about 85%;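 note: plate controls were untreated cells for no effect and reference antibiotic for full effect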
RecA splice inh = Mtb RecA intein splicing inhibitors, primary screen, biochemical, fluorescence, HTS | Protein RecA (Mycobacterium tuberculosis (strain ATCC 25618 / H37Rv)), P9WHJ3 | cell-free RecA intein splicing | inhibition, % (no concentration beside the values) | hit rate 0.75% among 290,000 | AID 2221, 2009; in the data active = inhibition above about 30%;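 note: 0% = vehicle wells and 100% = reference inhibitor control wells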
Target sequence (P9WHJ3 whole entry, looked up, canonical isoform): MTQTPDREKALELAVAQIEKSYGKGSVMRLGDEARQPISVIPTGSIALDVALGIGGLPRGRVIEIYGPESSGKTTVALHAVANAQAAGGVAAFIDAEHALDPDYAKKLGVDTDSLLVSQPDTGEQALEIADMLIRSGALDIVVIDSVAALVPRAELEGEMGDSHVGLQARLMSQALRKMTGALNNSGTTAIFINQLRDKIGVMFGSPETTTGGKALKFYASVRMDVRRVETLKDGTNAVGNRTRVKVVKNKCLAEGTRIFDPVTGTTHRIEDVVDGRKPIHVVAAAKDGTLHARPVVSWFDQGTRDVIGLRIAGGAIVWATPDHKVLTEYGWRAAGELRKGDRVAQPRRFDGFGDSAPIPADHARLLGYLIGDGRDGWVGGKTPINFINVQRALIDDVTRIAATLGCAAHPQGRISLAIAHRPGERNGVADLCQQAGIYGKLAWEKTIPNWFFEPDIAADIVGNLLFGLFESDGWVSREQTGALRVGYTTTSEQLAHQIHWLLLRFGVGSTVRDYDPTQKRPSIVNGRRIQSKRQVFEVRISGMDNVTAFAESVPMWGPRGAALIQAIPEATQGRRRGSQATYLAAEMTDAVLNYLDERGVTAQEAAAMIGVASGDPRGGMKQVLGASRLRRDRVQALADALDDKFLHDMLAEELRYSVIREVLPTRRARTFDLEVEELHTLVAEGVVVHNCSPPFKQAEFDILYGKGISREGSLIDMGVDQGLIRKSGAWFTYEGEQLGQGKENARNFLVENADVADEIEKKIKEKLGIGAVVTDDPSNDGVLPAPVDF
Mtb hypoxia rep = PubChem AID 1159583; fluorescence inhibition, % (no concentration beside the values); M. tuberculosis hypoxia-regulated fluorescent reporter, fluorescence; hit rate 0.1% among 300,000; in the data active = fluorescence inhibition mostly above about 23%, no sharp cut-off; inactive = mostly below about 17%
Sa ugtP lethal = growth inhibition of ugtP-null S. aureus, primary screen, RN4220 ugtP deletion, OD600; growth inhibition, % (test concentration not listed); hit rate 0.54% among 330,000; 16 h; in the data active = growth inhibition above about 68%;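 note: plate controls were untreated wells for no effect and antibiotic for full effect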
BJeLR viability = MLPCN primary cell-based screen for lethality selective to Ras in HRASV12 cells. AID 1554, 2009. inhibition, % (test concentration not listed). BJeLR (HRASV12) viability, CellTiter-Glo ATP luminescence, 48 h. hit rate 0.17% among 300,000; in the data active = inhibition above about 50%
CCHFV vOTU inh = CCHFV vOTU protease inhibitors, primary screen, biochemical, Pep-AMC substrate, fluorescence. Crimean-Congo hemorrhagic fever virus L polyprotein viral ovarian tumor (vOTU) protease …. inhibition, % at 11.5 µM. AID 651958, 2012. hit rate 0.55% among 370,000; in the data active = inhibition above about 30%; note: 0% = vehicle wells with enzyme and 100% = no enzyme wells
Numbers without * were called inactive; ? = inconclusive; . = no result given; + = active, no number. Sampled rows, rich in hits. Any-hit rate of the full collection: about 1.6%.

SMILES	RN4220 kill	RecA splice inh	Mtb hypoxia rep	Sa ugtP lethal	BJeLR viability	CCHFV vOTU inh
Cc1[nH]n(C(N)=S)c(=O)c1C(c1ccccc1)C(C#N)C#N (configuration not stated)	4	43*	.	-1	-4	5
CCOc1cc(C2C(C#N)=C(N)Oc3n[nH]c(-c4ccncc4)c32)cc([N+](=O)[O-])c1O (configuration not stated)	4	12	6	-1	-3	-9
CCCCC[C@@H]1C=C(C(=O)O)[C@H](c2ccc(C)cc2)N1S(=O)(=O)c1ccc(C)cc1	19	.	-5	-15	.	27
CCn1cc(C(=O)NCc2ccco2)c(=O)c2cc(S(=O)(=O)N3CC(C)CC(C)C3)ccc21 (configuration not stated)	4	-2	6	18	88*	-4
CC1CCC[C@@]2(O1)OC(CCO)CC(O)C2O (some centres not stated)	4	.	3	2	.	.
Cc1nc2c(OCc3ccc(F)cc3)cccn2c1N(C)C(=O)CCC1CCCC1	.	.	.	.	.	19
CCN1C(=O)CSC1=NS(=O)(=O)c1ccccc1	5	.	-1	5	.	.
C=C(C)C(=O)N1CC2(CC(c3cccc(NC(=O)C=CC)c3)=NO2)CC1C(N)=O (configuration not stated)	6	.	11	3	.	.
COC(=O)C1=C(c2cccc(OC)c2OC)CC2CCC1N2C(=O)N1CCC(O)CC1 (configuration not stated)	5	.	6	-5	.	.
O=C(/C=C/c1cccc(Cl)c1)c1ccc([N+](=O)[O-])o1	.	1	.	.	107*	9
Cc1ccc(C(=O)CC(=O)c2cc(Cl)ccc2O)cc1	100*	6	-1	99*	1	2
CN1c2ccsc2C(=NNc2ccccc2)CS1(=O)=O	83	.	13	96*	.	.
Cc1csc(NC(=O)c2cc3ccccc3o2)n1	-4	.	-10	-18	.	12
CNC(=S)N1CCN(c2c(F)cc3c(=O)c(C(=O)O)cn(C4CC4)c3c2OC)CC1C (configuration not stated)	100*	-9	.	100*	-1	-1
COc1ccc(CN(C)C(=O)c2ccc(NS(=O)(=O)c3ccc(F)cc3)cc2)c(OC)c1	0	8	0	90*	-7	20
COc1ccc(-c2ccc(/C=C3/C(=N)N4C=CSC4=NC3=O)o2)c([N+](=O)[O-])c1	21	11	-1	94*	-3	24
CCN1CC2C3C(=O)N(Cc4ccccc4)C(=O)C3[C@](CC)(C1=O)N2C(=O)c1ccc(C(F)(F)F)cc1 (some centres not stated)	-1	.	5	-5	.	.
CCCCn1c(=O)c(C(=O)Nc2ccccc2C)c(O)c2ccccc21	5	2	9	16	2	.
Nc1c(C(=O)Nc2ccc3c(c2)OCCO3)nnn1Cc1cccc(Br)c1	4	3	9	3	9	0
COc1ccccc1NC(CC(=O)c1ccccc1)C(=O)OCC(=O)c1ccc(C)cc1 (configuration not stated)	6	13	16	84*	-9	-16
O=C(c1ccc(Br)cc1)C(CN1CCOCC1)c1ccccc1 (configuration not stated)	93*	17	14	100*	22	6
COC(=O)C1=C(c2ccc(S(C)(=O)=O)cc2)CC2CCC1N2C(=O)NC1CC1 (configuration not stated)	5	.	4	0	.	.
OCCC1CC(O)C(O)[C@@]2(OCc3ccccc32)O1 (some centres not stated)	7	.	7	0	.	.
O=C(c1ccc([N+](=O)[O-])o1)N1CCc2ccccc2C1	9	4	47*	2	1	-4
Cc1ccc(C(=O)Nc2ccc(Cl)cc2C(=O)c2ccccc2)cc1	-4	0	15	92*	.	13
SMILES	RN4220 kill	RecA splice inh	Mtb hypoxia rep	Sa ugtP lethal	BJeLR viability	CCHFV vOTU inh
O=C(NC(=S)Nc1ccccc1N1CCCCC1)c1cccs1	-7	18	0	-22	-12	2
Cc1ccc(NC2=C(Cl)C(=O)OC2OC(=O)c2ccco2)cc1C (configuration not stated)	4	54*	8	-4	1	1
Cc1ccccc1CN1C2c3ccccc3CC2OCCS1(=O)=O (configuration not stated)	13	.	12	12	.	.
CC(=O)NC1C(=O)N(CCN2CCOCC2)c2ccc(F)cc21 (configuration not stated)	1	41*	12	-1	5	-9
O=[N+]([O-])c1c(Nc2ccccc2O)ccc2nonc12	8	0	20	-1	-12	11
COc1cc(/C=C(\C#N)C(=O)Nc2ccc3c(c2)OCCO3)ccc1O	.	32*	.	.	10	14
Cc1ccccc1N(Cc1cc(=O)[nH]c2ccccc12)C(=O)CCl	.	48*	.	.	12	-7
CSCCC(C(=O)NCCCCCCCCCCC(=O)N1CCN(C(=O)OC(C)(C)C)CC1)n1cc(CCO)nn1 (configuration not stated)	-3	.	-2	-2	.	.
CCCC(=O)Nc1ccc(C(=O)NN=Cc2cccnc2)cc1	4	.	13	6	.	.
O=C(NCc1cccnc1)c1ccc(NC(=O)c2ccc(Br)cc2)cc1	1	1	7	-4	78*	-9
COc1cc(CNc2ccc(O)cc2)cc(Br)c1OCc1ccccc1	-11	20	3	23	0	94*
Clc1ccc(C[n+]2c(-c3ccccc3)cc(-c3ccccc3)cc2-c2ccccc2)cc1	100*	20	.	100*	5	4
CC(C)C[C@H]1C(=O)N2CCCC2[C@]2(O)O[C@](NC(=O)[C@@H]3C=C4c5cccc6[nH]cc(c56)CC4N(C)C3)(C(C)C)C(=O)N12 (some centres not stated)	.	?	.	.	-6	.
COc1cccc2sc(N(CCCN(C)C)C(=O)c3ccc(S(=O)(=O)N4CCc5ccccc5C4)cc3)nc12	-1	1	2	7	1	2
ON=Cc1cc(Br)cc(Br)c1OCc1ccccc1	-12	.	.	91*	.	.
C=C(C)[C@@H]1CC=C(CN2CCN(Cc3ccccc3)CC2)CC1	2	1	35*	15	-1	-1
O=c1cc(-c2ccccc2Cl)oc2ccc([N+](=O)[O-])c(O)c12	99*	2	2	100*	11	10
CCOC(=O)C1C2COc3ccc(Br)cc3C2N2C(=O)CN(Cc3ccccc3)C(=O)[C@@]12C (some centres not stated)	7	.	11	3	.	.
CCOc1ccc(N2C(=O)Nc3ccccc3C2(O)C(=O)NCc2ccc(C)cc2)cc1 (configuration not stated)	100	3	9	+	7	-10
CCCCN1CCC2C=CCC(C(=O)Nc3ccc(Cl)cc3Cl)C2C1=O (configuration not stated)	5	.	4	8	.	.
CN1/C(=C/c2cc[n+](C)c3ccccc23)C=Cc2ccccc21	100*	.	22	96*	.	.
COC(=O)[C@]12C[C@H](CC(=O)NCc3cccc4ccccc34)C(=O)N(Cc3cccc4ccccc34)C1=C[C@H](C(C)(C)C)O[C@@H]2C	.	.	.	.	.	27
